# Source: PubChem BioAssay (The Scripps Research Institute Molecular Screening Center)
# Shown are actives, neighbours in structure and some others; about 2.3% of the full set was active somewhere.
# M1 PAM parental = nonselective activator or artifact in parental CHO-K1 calcium assay. ATP EC20, Fluo-8 calcium fluorescence; 0% at ATP EC20, 100% at ATP max. activation, % at 3 µM. actives 0.02% (n = 360,000). AID 602247;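 active means activation above the run cutoff, the mean activation of all test compounds plus 3 SD, cut at about 40% in these data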;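 further: peak over basal fluorescence ratio in a 140 s read after ATP addition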
# M1 ag = human M1 muscarinic receptor agonism | P11229 | CHO-K1 hM1, Fluo-8 calcium fluorescence, agonist mode; 0% DMSO, 100% acetylcholine EC100 | activation, % at 3 µM | actives 0.33% (n = 360,000) | AID 588814;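 active means activation above the run's mean compound activation plus 3 SD, cut at about 16% in these data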;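 further: peak over basal fluorescence ratio within a 140 s kinetic read after compound addition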
# Target sequence (P11229 whole entry, looked up): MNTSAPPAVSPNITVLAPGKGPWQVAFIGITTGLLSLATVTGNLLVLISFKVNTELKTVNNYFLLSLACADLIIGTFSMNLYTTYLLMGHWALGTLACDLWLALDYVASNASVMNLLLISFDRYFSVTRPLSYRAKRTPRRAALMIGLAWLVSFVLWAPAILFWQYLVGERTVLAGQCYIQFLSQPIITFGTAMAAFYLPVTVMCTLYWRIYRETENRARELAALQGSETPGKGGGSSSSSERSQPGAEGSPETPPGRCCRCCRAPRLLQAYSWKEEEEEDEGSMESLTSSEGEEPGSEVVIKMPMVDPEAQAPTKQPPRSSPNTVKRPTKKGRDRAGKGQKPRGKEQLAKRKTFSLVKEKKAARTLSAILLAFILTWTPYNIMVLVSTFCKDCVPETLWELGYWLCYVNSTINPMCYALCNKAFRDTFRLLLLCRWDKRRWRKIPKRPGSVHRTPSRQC
# CHRM1 PAM = human CHRM1 positive allosteric modulation. P11229. CHO-K1 hM1, Fluo-8 calcium fluorescence, ACh EC20; 0% = ACh EC20, 100% = maximal ACh. activation, % at 3 µM. actives 0.088% (n = 360,000); in the data active means activation above about 19%, passing the limit was not always enough
# M1 ag parental = counter-screen for M1 agonists: effect in parental CHO-K1 cells. Fluo-8 calcium fluorescence; scaled to maximal ATP response, vehicle zero. activation, % at 3 µM. actives 0.48% (n = 360,000). AID 602248; in the data active means activation above about 15%;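 further: untransfected CHO-K1 host cells lacking M1 receptor as counterscreen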
# CHO-K1 Ca antag = M1 antagonist counterscreen hit in parental CHO-K1 cells. ATP-induced calcium, Fluo-8 fluorescence. inhibition, % at 3 µM. actives 0.6% (n = 360,000). AID 602250;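 active means inhibition above a per-plate cutoff, the plate's mean sample inhibition plus 3 SD, cut at about 24% in these data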;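 further: 0% = DMSO plus EC80 ATP and 100% = DMSO alone without ATP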
# CHRM1 antagonist = antagonists of human M1 muscarinic receptor. P11229. CHO-K1 hM1, Fluo-8 calcium fluorescence, ACh EC80 antagonist. inhibition, % at 3 µM. actives 1.3% (n = 360,000);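 active means percent inhibition above its own plate's cutoff, namely the mean of that plate's compound wells plus 3 SD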;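 further: peak over basal fluorescence ratio during 140 s after agonist addition; 0% = ACh EC80 plus DMSO and 100% = DMSO alone without agonist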
# * marks the source's active call; other numbers are inactive results; / = no result given.
SMILES,M1 PAM parental,M1 ag,CHRM1 PAM,M1 ag parental,CHO-K1 Ca antag,CHRM1 antagonist
O=C(c1cc([N+](=O)[O-])ccc1N1CCOCC1)N1CCN(S(=O)(=O)c2ccc(F)cc2)CC1,-23.0,-2.2,-9.1,0.3,3.7,27.9*
COC(=O)CCC(=O)OC1(C)C(=O)C=C2C=C(C3CC3)N(c3ccccc3)C=C2C1=O (stereo unspecified),-20.6,-4.8,-17.6,-0.9,21.8,28.4*
O=[N+]([O-])c1cccnc1N1CCC(c2cc(-c3ccc(Cl)cc3Cl)n[nH]2)CC1,-7.1,-2.3,-1.2,0.1,16.9,3.2
CCOc1ccc(N(CC(=O)NN=C2CCCC2)S(C)(=O)=O)cc1,-8.4,-3.5,-2.0,0.0,-0.1,-5.2
Nc1cccc(N=[N+]([O-])c2cccc(N)c2)c1,16.1,0.8,4.0,2.0,-9.3,-10.4
COc1ccc(NC(=O)C2(N(CC(C)C)C(=O)Cn3nnnc3N)CCCCC2)cc1,-7.8,-4.2,-4.6,0.1,24.7*,10.7
CC(CCCN(C)C)C(Cc1ccccc1)c1ccccc1 (stereo unspecified),24.5,-7.5,-24.0,4.6,-12.1,80.2*
CCOc1ccc(-c2cc(C(=O)Nc3ccc4c(c3)OCCO4)c3ccccc3n2)cc1,4.9,-2.1,1.9,2.7,30.3*,11.1
Cc1ccc(C)c(Cn2nc(-c3cc(C)ccc3C)ccc2=O)c1,14.3,-4.5,9.8,0.2,-2.5,-8.8
Oc1ccccc1-c1nnc(COc2ccc(Cl)cc2Cl)o1,-13.8,-0.1,2.6,-1.1,43.7*,-7.2
O=C(Nc1cccc(F)c1)C1CCN(c2nnnn2-c2ccccc2)CC1,-6.7,-2.4,2.3,1.7,28.0*,1.2
CCOc1cccc(-c2c(C(=O)N/N=C/c3ccc(C)o3)nnn2-c2nonc2N)c1,18.1,4.3,2.1,3.2,-17.0,-1.1
CCCn1c(Cc2ccccc2)n[nH]c1=S,18.5,-5.5,-6.0,0.3,-12.8,17.0
CCOC(=O)C1=C(C)N(c2ccc(OCC)cc2)C(=O)/C1=C\c1ccco1,22.0,-7.6,13.5,0.2,-14.9,-16.3
CC1Sc2ccc(S(=O)(=O)CCC(=O)N3CCN(c4cccc(Cl)c4)CC3)cc2NC1=O (stereo unspecified),-22.4,2.7,-16.3,14.6,19.6,45.7*
CN(C(=O)c1cccc(NC(=O)Cc2cccc(NC(=O)C3CCN(C(=O)C4CCCCC4)CC3)c2)c1)C1CCC1,24.4,-6.8,13.4,-0.4,-16.6,-16.3
NC(=S)N=Nc1c(O)n(Cc2ccccc2)c2ccccc12,25.3,-4.9,7.9,1.9,-0.9,-5.0
Cc1c(N=c2scc(-c3ccccc3)n2C)c(=O)n(-c2ccccc2)n1C,13.6,-5.8,-23.8,2.3,-12.2,97.9*
Fc1ccc(-c2csc(/C=C/c3ccc4c(c3)OCO4)n2)cc1,5.0,-6.5,3.4,-0.1,-7.0,-7.1
CN(CC(=O)Nc1ccccc1Cl)C(=O)C1CCN(C(=O)c2ccc(F)cc2)CC1,23.2,-1.4,10.6,0.9,-13.9,-8.3
Cc1cnc(C(=O)OCC(=O)N2c3ccccc3NC(=O)C2(C)C)cn1,9.9,-3.3,6.8,-0.1,-11.0,-9.6
C/C(CC(=O)Nc1ccc(F)cc1)=N\NC(=O)COc1ccccc1,-7.8,-4.1,1.1,-0.4,-0.4,-9.5
COc1ccc(CNc2ccc(Cl)cc2)cc1Cn1ccnc1,17.8,16.6*,-0.7,3.9,7.3,-1.7
CCn1c(CNc2cccc(C(F)(F)F)c2)n[nH]c1=S,17.1,-12.2,-4.8,1.0,-15.6,4.1
CC(C)(C)c1ccc(C(=O)N2CCC(=O)N(C(COCc3ccccc3)Cc3ccccc3)CC2)cc1 (stereo unspecified),-12.9,-5.2,-21.6,2.4,-1.0,33.0*
SMILES,M1 PAM parental,M1 ag,CHRM1 PAM,M1 ag parental,CHO-K1 Ca antag,CHRM1 antagonist
CCOC(=O)c1sc2nc(NC(=O)C(C)(C)C)sc2c1C,3.5,-4.6,-18.7,4.8,4.0,32.2*
CCn1c(C)c(C(C)=O)c(N2CCN(c3ccccc3)CC2)nc1=S,7.7,-4.0,-15.0,0.6,-6.2,9.8
O=C1CSC(c2ccccc2)N1Cc1ccccc1 (stereo unspecified),11.3,-7.5,7.1,0.3,10.3,-11.4
COC(=O)c1sccc1NC(=S)N1CCN(c2cccc(C)c2C)CC1,-15.4,-6.9,2.5,0.1,24.2*,0.0
Cc1cc(C)c(C#N)c(SCc2nnc(-c3ccccc3)o2)n1,-16.8,-7.5,-18.8,0.7,25.1*,23.6*
CCN(C(=O)CN1CCCCC1C)c1c(N)n(Cc2ccccc2)c(=O)[nH]c1=O (stereo unspecified),20.2,-1.7,12.8,0.5,-11.2,-11.4
Cc1c(C(=O)Nc2ccc(F)cc2)sc2ncn(CC(=O)N3CCCCC3)c(=O)c12,11.6,4.1,6.7,4.2,-8.3,-12.5
CSCCC(NC(=O)c1ccco1)C(=O)NCCc1ccc(Cl)cc1 (stereo unspecified),-6.0,-1.8,-0.8,1.2,1.4,1.3
CN(C)CCCN(C(=O)c1ccco1)c1nc2ccc(F)cc2s1,14.5,17.5*,-5.3,0.1,11.0,18.1
CCNC(=O)C1CCCN(C(=O)Cc2ccc3ccccc3c2)CC1 (stereo unspecified),19.6,0.7,1.2,0.3,-12.9,-10.6
O=C(Nc1ccc2nc(SCc3ccc(Cl)cc3)sc2c1)c1ccccc1C(=O)N1CCOCC1,5.6,-2.1,-8.8,2.8,11.1,29.3*
Cc1ccc(OCC(=O)NNC(=S)NC(=O)C2CCCCC2)c(C)c1,-13.7,20.2*,-1.3,5.6,-8.3,2.2
Cc1ccc(CN2C(=O)C(C)Nc3ncnc(N4CCOCC4)c32)cc1 (stereo unspecified),-13.5,-5.7,16.7,-0.3,-9.3,-8.9
COCCN(CC(=O)Nc1cccc(C)c1C)C(=O)c1cc(-c2cccs2)nn1-c1ccccc1,-19.8,-3.4,-11.4,4.2,2.5,17.9
Cc1cc(C(=O)N(C)CC2CCCN(CCc3ccc(F)cc3)C2)c(C)o1 (stereo unspecified),10.0,-7.0,-16.8,-0.2,-6.9,18.9
O=C(OCCN1CCCCC1)C1(c2ccccc2)CCCC1,4.8,-14.8,-38.5,1.7,-2.2,99.9*
COc1ccc(OC)c(CN2CCN(C(=O)c3ccc(S(=O)(=O)N4CCCCCC4)cc3)CC2)c1,11.3,-6.1,-2.3,3.6,-9.7,-4.3
CC(=O)c1ccc(NC(=S)NCc2ccc(Cl)cc2Cl)cc1,-12.0,4.5,-8.2,16.4*,15.9,20.0
CCOC(=O)c1c(C)oc2c1c(CN1CCN(C(=O)OCC)CC1)c(O)c1ccccc12,6.4,16.9*,-7.6,1.9,-0.3,0.8
Cc1ccc(-n2c(-c3ccc(Br)cc3)c[n+]3c2CCc2ccc4cccnc4c2-3)cc1,14.4,-5.7,-20.4,5.2,13.5,90.9*
CCCCN(C(=O)C1CC(=O)N(CCc2ccc(OC)c(OC)c2)C1)c1c(N)n(CC(C)C)c(=O)[nH]c1=O (stereo unspecified),-17.9,-3.3,-0.7,0.2,-5.2,9.3
CN1/C(=C\C=C2/SC(=S)NC2=O)C(C)(C)c2ccccc21,-18.6,57.4*,-22.5,71.9*,59.1*,61.9*
